Inconclusive results are not listed. Active and inactive are the calls of the source. Calls follow the shape of the dose curve; as a rule, active = well fitted curve in the direction sought with a large enough effect; inconclusive = small, poorly fitted or top-dose-only effect, or another doubt; inactive = no such curve, though single readings can be large; an effect the other way counts as inactive or inconclusive.
Tests used:
NIH3T3 = assay: qHTS assay to identify novel small-molecules to repurpose for Merkel cell carcinoma treatment (AID 1296009); settings: MCC and control cell lines, CellTiter-Glo viability, 72 h; at 44.8 µM (top of the series) unless noted; also: nearly all actives have a fitted effect of over 60% in size
How it was run: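 Cells were incubated with compound for 72 hr at 37 degree celsius before CellTiter-Glo addition. Luminescence was normalized with no-cell wells as full cytotoxicity and DMSO as baseline.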

C33A = assay: Primary qHTS to identify gynecologic anti-cancer compounds using libraries of approved drugs and bioactive compounds (AID 1345084); settings: Gynecologic cancer cell panel viability, ATPlite luminescence, 48 h; series mostly up to 57.5 µM; also: % is scaled to controls: 0 for no effect and ±100 for the full control effect; nearly all actives have a fitted effect of over 55% in size
How it was run: (§1)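 Five-point cytotoxicity, 48 h drug exposure at 37 C, 5% CO2, on cells seeded 16 h beforehand. ATP content read by ATPlite luminescence.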

CASKI = assay: as above; settings: Gynecologic cancer cell panel viability, ATPlite luminescence, 48 h; series mostly up to 57.5 µM
How it was run: as §1

Es-2 = assay: as above; settings: Gynecologic cancer cell panel viability, ATPlite luminescence, 48 h; series mostly up to 57.5 µM
How it was run: as §1

HeLa = assay: as above; settings: Gynecologic cancer cell panel viability, ATPlite luminescence, 48 h; series mostly up to 57.5 µM
How it was run: as §1

Hek293T = assay: as above; settings: Gynecologic cancer cell panel viability, ATPlite luminescence, 48 h, control line for the selectivity index; series mostly up to 57.5 µM
How it was run: as §1

JEG-3 = assay: as above; settings: Gynecologic cancer cell panel viability, ATPlite luminescence, 48 h; series mostly up to 57.5 µM
How it was run: as §1

OV90 = assay: as above; settings: Gynecologic cancer cell panel viability, ATPlite luminescence, 48 h; series mostly up to 57.5 µM
How it was run: as §1

PA-1 = assay: as above; settings: Gynecologic cancer cell panel viability, ATPlite luminescence, 48 h; series mostly up to 57.5 µM
How it was run: as §1

SKOV3 = assay: as above; settings: Gynecologic cancer cell panel viability, ATPlite luminescence, 48 h; series mostly up to 57.5 µM
How it was run: as §1

Tov-21-G = assay: as above; settings: Gynecologic cancer cell panel viability, ATPlite luminescence, 48 h; series mostly up to 57.5 µM
How it was run: as §1

Tov112D = assay: as above; settings: Gynecologic cancer cell panel viability, ATPlite luminescence, 48 h; series mostly up to 57.5 µM
How it was run: as §1

CAOV3 = assay: as above; settings: Gynecologic cancer cell panel viability, ATPlite luminescence, 48 h; series mostly up to 57.5 µM
How it was run: as §1

CC(C)(O)C1CCC2(C)CCCC(C)(O)C2C1 (stereo not given)
inactive: outcome (NIH3T3) | Potency (C33A) | outcome (CASKI) | Potency (Es-2) | Potency (HeLa) | Potency (Hek293T) | Potency (JEG-3) | Potency (OV90) | Potency (PA-1) | Potency (SKOV3) | Potency (Tov-21-G) | Potency (Tov112D)

COc1ccc(Oc2c(Cl)cnn(C3c4ccccc4-c4ccccc43)c2=O)cc1
inactive: outcome (NIH3T3) | Potency (C33A) | outcome (CASKI) | Potency (Es-2) | Potency (HeLa) | Potency (Hek293T) | Potency (JEG-3) | Potency (OV90) | Potency (PA-1) | Potency (SKOV3) | Potency (Tov-21-G) | Potency (Tov112D)

CC(CCO)CCC1C2(C)CCCC(C)(C)C2CC[C@@]1(C)O (stereo not given in full)
inactive: outcome (NIH3T3) | Potency (C33A) | outcome (CASKI) | Potency (Es-2) | Potency (HeLa) | Potency (Hek293T) | Potency (JEG-3) | Potency (OV90) | Potency (PA-1) | Potency (SKOV3) | Potency (Tov-21-G) | Potency (Tov112D)

COc1cc(C(C)=O)ccc1O[C@@H]1O[C@H](CO[C@@H]2OC[C@@H](O)[C@H](O)[C@H]2O)[C@@H](O)[C@H](O)[C@H]1O
inactive: outcome (NIH3T3) inactive [at 17.4 µM] | Potency (C33A) | outcome (CASKI) | Potency (HeLa) | Potency (Hek293T) | Potency (JEG-3) | Potency (OV90) | Potency (PA-1) | Potency (SKOV3) | Potency (Tov-21-G) | Potency (Tov112D)

C/C(=C\C(=O)C(C)C1CCC2C3=C(CCC21C)C1(C)CCC(=O)C(C)(C)C1(O)CC3)C(C)(C)O (stereo not given)
inactive: outcome (NIH3T3) inactive [at 17.4 µM] | Potency (C33A) | outcome (CASKI) | Potency (Es-2) | Potency (HeLa) | Potency (Hek293T) | Potency (JEG-3) | Potency (OV90) | Potency (PA-1) | Potency (Tov-21-G) | Potency (Tov112D)

O=C(Nc1cc(-c2ccccc2)nn1-c1ccccc1)c1ccc([N+](=O)[O-])cc1
inactive: outcome (NIH3T3) | Potency (C33A) | outcome (CASKI) | Potency (Es-2) | Potency (HeLa) | Potency (Hek293T) | Potency (JEG-3) | Potency (OV90) | Potency (PA-1) | Potency (SKOV3) | Potency (Tov-21-G) | Potency (Tov112D)

CC(C)(C)NS(=O)(=O)c1ccc(-c2ccc3[nH]nc(N)c3c2)cc1
inactive: outcome (NIH3T3) | Potency (C33A) | outcome (CASKI) | Potency (Es-2) | Potency (HeLa) | Potency (Hek293T) | Potency (JEG-3) | Potency (OV90) | Potency (PA-1) | Potency (SKOV3) | Potency (Tov-21-G) | Potency (Tov112D)

Cc1ccc([C@@H]2CC=C(C(=O)O)[C@H](c3ccc(C(C)(C)C)cc3)N2S(=O)(=O)c2ccc(C)cc2)cc1
inactive: outcome (NIH3T3) | Potency (C33A) | outcome (CASKI) | Potency (Es-2) | Potency (HeLa) | Potency (Hek293T) | Potency (JEG-3) | Potency (OV90) | Potency (PA-1) | Potency (SKOV3) | Potency (Tov-21-G) | Potency (Tov112D)

O=C(O)c1cc(O[C@@H]2O[C@H](CO)[C@@H](O)[C@H](O)[C@H]2O)ccc1O
inactive: outcome (NIH3T3) | Potency (C33A) | outcome (CASKI) | Potency (Es-2) | Potency (HeLa) | Potency (Hek293T) | Potency (JEG-3) | Potency (OV90) | Potency (PA-1) | Potency (SKOV3) | Potency (Tov-21-G) | Potency (Tov112D)

COc1cc(CC2COC(c3ccc(OC4OC(CO)C(O)C(O)C4O)c(OC)c3)C2CO)ccc1O (stereo not given)
inactive: outcome (NIH3T3) inactive [at 17.4 µM] | Potency (C33A) | outcome (CASKI) | Potency (Es-2) | Potency (HeLa) | Potency (Hek293T) | Potency (JEG-3) | Potency (OV90) | Potency (PA-1) | Potency (SKOV3) | Potency (Tov-21-G) | Potency (Tov112D)

N#Cc1cccc(-c2c[nH]c3ncnc(N4CCOCC4)c23)c1
inactive: outcome (NIH3T3) | Potency (CAOV3) | outcome (CASKI) | Potency (Es-2) | Potency (HeLa) | Potency (Hek293T) | Potency (JEG-3) | Potency (OV90) | Potency (PA-1) | Potency (SKOV3) | Potency (Tov-21-G) | Potency (Tov112D)

NC[C@@H]1O[C@@H](O[C@@H]2[C@@H](O[C@@H]3O[C@H](CO)[C@@H](O)[C@H]3O)[C@H](O)[C@@H](N)C[C@H]2N)[C@@H](N)[C@H](O)[C@H]1O
inactive: outcome (NIH3T3) inactive [at 9.27 µM] | activity change, negative = cytotoxicity (C33A) 8.18% [at 11.6 µM] | activity change, negative = cytotoxicity (CASKI) 0.509% [at 11.6 µM] | activity change, negative = cytotoxicity (Es-2) 6.5% [at 11.6 µM] | activity change, negative = cytotoxicity (HeLa) 15.1% [at 11.6 µM] | activity change, negative = cytotoxicity (Hek293T) 17.2% [at 11.6 µM] | activity change, negative = cytotoxicity (JEG-3) 7.01% [at 11.6 µM] | activity change, negative = cytotoxicity (OV90) 0.365% [at 11.6 µM] | activity change, negative = cytotoxicity (SKOV3) 2.15% [at 11.6 µM] | activity change, negative = cytotoxicity (Tov-21-G) -2.07% [at 11.6 µM] | activity change, negative = cytotoxicity (Tov112D) -1.83% [at 11.6 µM]

CN1CCCC1Cc1c[nH]c2ccc(CCS(=O)(=O)c3ccccc3)cc12 (stereo not given)
inactive: outcome (NIH3T3) | Potency (C33A) | outcome (CASKI) | Potency (Es-2) | Potency (HeLa) | Potency (Hek293T) | Potency (JEG-3) | Potency (OV90) | Potency (PA-1) | Potency (SKOV3) | Potency (Tov-21-G) | Potency (Tov112D)

COc1cccc(CN(C(=O)CC(C)(C)C)C2CC(C(=O)N3CCNCC3)N(Cc3ccc4c(c3)OCO4)C2)c1 (stereo not given)
inactive: outcome (NIH3T3) | Potency (C33A) | outcome (CASKI) | Potency (Es-2) | Potency (HeLa) | Potency (Hek293T) | Potency (JEG-3) | Potency (OV90) | Potency (PA-1) | Potency (SKOV3) | Potency (Tov-21-G) | Potency (Tov112D)

CCOC(=O)CSc1nc2c(sc3ccccc32)c(=O)n1CCCN1CCCC1
inactive: outcome (NIH3T3) | Potency (C33A) | outcome (CASKI) | Potency (Es-2) | Potency (Hek293T) | Potency (JEG-3) | Potency (OV90) | Potency (PA-1) | Potency (Tov-21-G) | Potency (Tov112D)
